Measurements from ChEMBL document CHEMBL4513216, “Probing the Open Global Health Chemical Diversity Library for Multistage-Active Starting Points for Next-Generation Antimalarials” (ACS Infect Dis, 2020).
Hit rate of the full screen: of about 68,000 compounds, about 2,700 (4%) showed an effect of 50% or more. Many of the other results were omitted from the sample, so strong results are more common in it than they were.

system: Plasmodium berghei; assay: Screen against P. berghei liver stage (PbLuc), transformed with Luciferase, at 2uM; assay type: functional, HepG2; conditions: tested at 2 uM

SMILES	INHIBITION [%]
Cc1ccc(N(CC(=O)N2CCCCC2)C(=O)C2COCCO2)cc1 (centres undefined)	72.49
Cc1cnn(CC2CCCN2C(=O)c2cccc(CC#N)c2)c1 (centres undefined)	-17.11
O=C([C@H]1CCCO1)N1CCC2(CC1)C(=O)N(CC1CC1)c1ccccc12	58.95
CC(C)c1nnc2n1CCN(C(=O)CN(C)Cc1ccccc1)C2	-58.05
CC(C)(CNc1ccccc1S(=O)(=O)C(F)F)N1CCOCC1	-64.31
COc1ccc(CN2CCC3(CC2)CCN(CC2CC2)C3=O)cc1	-0.64
Fc1ccc(CN2CC[C@H]3O[C@@H](COCC4CCOCC4)CC[C@H]32)cc1	32.31
CC1(c2ccc(Br)cc2)CC(=O)N(CCC(N)=O)C1=O (centres undefined)	-10
Cc1occc1C(=O)N1CCCC2(CCN(CCN3CCCC3)C2=O)C1 (centres undefined)	-15.36
O=C(NC1CC1)[C@@]12CCO[C@@H]1CCN(Cc1ccc3c(c1)OCO3)C2	-14.64
COCCO[C@H]1CCN(C(=O)c2ccno2)[C@H]1Cc1cnn(C)c1	1.02
Cc1nc(C)n(CC2CCCN(Cc3cccc(F)c3F)C2)n1 (centres undefined)	2.18
CC(=O)NCC(=O)N1Cc2cc(C#N)ccc2C1c1cnco1 (centres undefined)	-9.91
Cc1cnn(C2CCCN(C(=O)c3cn(-c4ccccc4)nc3C)C2)c1 (centres undefined)	86.75
Cc1nnsc1C(=O)NCc1cccnc1N(C)C	6.17
CCCN1CCCn2c(nc(CNC(=O)c3ccsc3)cc2=O)C1	-2.19
COc1ccc(C)cc1NC(=O)Cn1nc(C)c(C#N)c1N	5.32
CCN(Cc1noc(C)n1)C(=O)CC1C(=O)NCCN1CC(C)(C)C (centres undefined)	55.84
Cc1cccc(C(=O)N2CCO[C@H]3[C@H](OCCN(C)C)CC[C@@H]32)n1	19.98
Cc1ccc(CN2CC[C@H]3[C@H]2CCN3S(C)(=O)=O)s1	-25.95
CC(C)(C)C(O)CN1CCN(CCOCC(F)(F)F)CC1 (centres undefined)	-17.11
Cc1nc(CN(C)C2CCCN(c3ccccc3)C2)no1 (centres undefined)	74.35
CN1C(=O)[C@@H]2CC[C@H]1CN(C(=O)Nc1cccc3ccccc13)C2	-110.62
COCCOCC(=O)N1C[C@@H]2CC[C@H](Oc3cccc(F)c3)[C@@H]2C1	24.06
FC(F)(F)C1CCc2nnc(CNCc3ccsc3)n2C1 (centres undefined)	-14.84
CSc1ccc(-c2noc(CN(Cc3ccccc3)C(C)C)n2)cc1	28.97
Cc1nc(CO[C@@H]2CN(Cc3cccs3)[C@@H]3COC[C@@H]32)cs1	26.01
CC(NC(=O)c1ccoc1)C(=O)N(C)Cc1cccc(C(F)(F)F)c1 (centres undefined)	2.51
O=C(NCc1nnc2n1CCC2)c1cn(-c2ccccc2Br)nn1	-17.44
